According to PubChem BioAssay (NCI):
Compounds without any hit were thinned out: in the full panel of roughly 83,000, 20% have a hit.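 Results are percent growth after 48 hours of single-concentration exposure. 100 means growth as in untreated cells, lower positive values show inhibition; negative values down to -100 show cell death.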 Activity calls are given as the source filed them. Rule for the calls: active = growth percent below 10; inactive = the rest.

Experiments:
Assay in all cases: NCI-60 one-dose screen, 48 h (100 = growth as untreated, 0 = no growth, -100 = all killed)
Conditions in all cases: 10 µM
[1] = tested on: HCT-15 colon
[2] = tested on: HT29 colon
[3] = tested on: SNB-75 CNS
[4] = tested on: SNB-19 CNS
[5] = tested on: U251 CNS
[6] = tested on: PC-3 prostate
[7] = tested on: SK-MEL-5 melanoma
[8] = tested on: UACC-62 melanoma
[9] = tested on: LOX IMVI melanoma
[10] = tested on: SK-MEL-28 melanoma
[11] = tested on: EKVX NSCLC
[12] = tested on: SN12C renal
[13] = tested on: UO-31 renal
[14] = tested on: TK-10 renal
[15] = tested on: ACHN renal
[16] = tested on: CAKI-1 renal
[17] = tested on: A498 renal
[18] = tested on: CCRF-CEM leukemia
[19] = tested on: MOLT-4 leukemia
[20] = tested on: SK-MEL-2 melanoma

Measured: growth

O=C(CNc1nc(-c2ccccc2)cs1)Nc1cccc([N+](=O)[O-])c1
active: [1] -79.4% | [2] -61.6% | [3] -36.5% | [4] -88.1% | [5] -62.6% | [6] -18.5% | [7] -100% | [8] -84% | [9] -100% | [10] -84.9% | [11] -97.1% | [12] -77.8% | [13] -95.7% | [14] -92.2% | [15] -100% | [16] -88.9% | [17] -88.1% | [18] 0.432% | [19] 0.799%

CN1CCN(Cc2ccc(NC(=O)c3cncc(C#Cc4cnc5ccc(N[C@H]6CCOC6)nn45)c3)cc2C(F)(F)F)CC1
active: [1] -84.3% | [2] -33.2% | [3] -98% | [4] -98.8% | [5] -79.7% | [6] -20.7% | [7] -100% | [8] -93.3% | [9] -99.1% | [10] -92.8% | [11] -99.4% | [12] -93.1% | [13] -95.6% | [14] -69.8% | [15] -100% | [16] -96.7% | [18] -2.23% | [19] -9.84%

CC1(c2ccccc2)NC(=O)N(CC(=O)Nc2ccc(C(=O)/C=C/c3ccccc3)cc2)C1=O (configuration not stated)
active: [1] 2.92% | [2] -23% | [5] -15.2%
inactive: [3] 72.1% | [4] 66.1% | [6] 31.6% | [7] 20.4% | [8] 36.5% | [10] 62.3% | [20] 75.3% | [11] 58.2% | [12] 68.7% | [13] 52.9% | [14] 92.1% | [15] 60.3% | [16] 61.9% | [17] 104% | [18] 35.7% | [19] 22.9%

Cc1cc2nc3c4ccccc4n(CCO)c3nc2cc1C
inactive: [1] 71.2% | [2] 98.1% | [3] 73.6% | [4] 87.7% | [5] 64.7% | [6] 57.3% | [7] 81.6% | [8] 73.8% | [10] 91% | [20] 101% | [11] 84.5% | [12] 43.5% | [13] 28.6% | [14] 165% | [16] 55.4% | [17] 61.6% | [18] 71.6% | [19] 78.4%
active: [15] -6.25%

C=C1CCC2C3(C)COC(c4cc(F)cc(F)c4)OC3CCC2(C)C1C/C=C1/C(=O)OCC1O (configuration not stated)
active: [1] -34.6% | [2] -29.3% | [3] -45.9% | [4] -78.5% | [5] -95.2% | [6] -32.1% | [7] -88.6% | [8] -15.2% | [10] -70.7% | [20] -60.8% | [11] -42.8% | [12] -31.6% | [13] -97.1% | [14] -86.3% | [15] -99.6% | [16] -73.2% | [19] 8.72%
inactive: [17] 106% | [18] 15.1%

OCc1[nH]nc2cc(Nc3ncc4ccc(Br)c(OC5CCC(O)CC5)c4n3)ccc12 (configuration not stated)
active: [1] -5.87% | [2] -41.1% | [3] -44.1% | [4] 6.37% | [5] 8.55% | [6] 9.54% | [7] -99.1% | [8] -89.2% | [9] -81.5% | [10] -68.7% | [11] -27.8% | [13] -27.2% | [14] -89.6% | [15] 0.365% | [16] -17.2% | [17] -26.7% | [18] 0.234% | [19] 1.17%

COc1ccccc1NCc1ccc(CO)n1-c1ccc(C)cc1
inactive: [1] 96.7% | [2] 102% | [3] 80.2% | [4] 94.9% | [5] 96.1% | [6] 80.2% | [7] 100% | [8] 83.8% | [10] 106% | [20] 104% | [11] 98.9% | [12] 86.8% | [13] 60.3% | [14] 107% | [15] 93.3% | [16] 79.9% | [17] 123% | [18] 86.3%

Cc1ccc(-c2cc(-c3cc4ccccc4nc3Cl)[nH]c(=S)n2)cc1
active: [7] -11%
inactive: [1] 30.2% | [2] 43.3% | [3] 66.2% | [4] 71.1% | [5] 71.8% | [6] 53.1% | [8] 21.5% | [9] 53.6% | [10] 47.4% | [11] 50% | [12] 63.8% | [15] 46.5% | [16] 61.5% | [17] 79.5% | [18] 33.2% | [19] 17.5%

CCCn1c(=O)c2[nH]c(-c3ccc(OCc4nc5ccc(C#N)cc5[nH]4)cc3)nc2n(CCC)c1=O
inactive: [1] 84.7% | [2] 88.5% | [3] 84.9% | [4] 80.8% | [5] 70.6% | [6] 55.4% | [7] 83.4% | [8] 49.2% | [9] 46.5% | [10] 90.8% | [11] 80.6% | [12] 76.5% | [13] 67.8% | [14] 107% | [15] 70.4% | [16] 89.6% | [17] 79.1% | [18] 83.6% | [19] 75.6%

C=C1CCC2C3(C)COC(c4cccc(F)c4)OC3CCC2(C)C1CC(O)C1=CCOC1=O (configuration not stated)
active: [1] 8.31%
inactive: [2] 34.7% | [3] 74.2% | [4] 95.4% | [5] 70.2% | [6] 45.1% | [7] 60.1% | [8] 64.6% | [10] 64.1% | [20] 75.9% | [11] 87.9% | [12] 44.3% | [13] 57.1% | [14] 113% | [15] 68.6% | [16] 74.7% | [17] 125% | [18] 23.2% | [19] 41%

COc1cc(-c2nc3cc(Cl)c(Cl)cc3[nH]2)ccc1OCc1nnc(-c2ccc(Br)cc2)o1
active: [1] 3.31% | [3] -58.8% | [5] 1.03% | [6] -15.8% | [7] 3.12% | [8] -42.1% | [10] -25% | [20] 0.585% | [12] -39.2% | [13] -91.1% | [14] -43.4% | [15] -100% | [16] -76.6% | [17] -86.5% | [18] 7.7% | [19] -7.63%
inactive: [2] 10% | [4] 41.5% | [11] 14.3%

COc1ccc(-c2cc(C(=O)N=Nc3c(O)[nH]c4ccc(F)cc34)c3ccccc3n2)cc1
active: [5] 7.34%
inactive: [1] 21.5% | [2] 61.9% | [3] 84.6% | [4] 44.1% | [6] 76.6% | [7] 72.4% | [8] 81.4% | [9] 24.1% | [10] 81.1% | [11] 86.4% | [12] 65.5% | [13] 67.6% | [14] 120% | [15] 68.1% | [16] 87.8% | [19] 21.9%

COc1cc2oc(-c3cccc(C(=O)Nc4ccc(Cl)cc4)c3)cc(=O)c2c(OCCNC(=O)CNC(=O)OC(C)(C)C)c1OC
inactive: [1] 40.9% | [2] 63.2% | [3] 74.9% | [4] 78.9% | [5] 74.8% | [6] 57.2% | [7] 31.2% | [8] 81% | [10] 69.4% | [20] 78.4% | [11] 64.7% | [12] 53.5% | [13] 49.7% | [14] 83.9% | [15] 61.3% | [16] 34.2% | [17] 118% | [18] 49.4% | [19] 41.1%

Cc1ccc(-c2ccc(SCC(=O)Nc3ccc(S(N)(=O)=O)cc3Br)nn2)cc1
active: [1] 9.74% | [5] -45.8%
inactive: [2] 11.4% | [3] 68% | [4] 39.5% | [6] 18.4% | [7] 68.4% | [8] 60% | [10] 60.9% | [20] 80.6% | [11] 62.5% | [12] 39.5% | [13] 70.6% | [14] 84.7% | [15] 11.7% | [16] 56.9% | [17] 87.2% | [18] 93.4% | [19] 89.9%

O=C(CNc1nc(-c2ccccc2)cs1)Nc1ccc([N+](=O)[O-])cc1
inactive: [3] 87.6% | [4] 38.3% | [6] 33.7% | [20] 31.1% | [12] 16.9% | [17] 109% | [18] 14.3% | [19] 15.7%
active: [1] -23.5% | [2] -44.9% | [7] -69.3% | [8] 9.93% | [9] -19.5% | [10] -6.86% | [11] 9.52% | [13] -74.3% | [14] -58% | [15] -15.8% | [16] 7.15%

CN1CCc2c(sc3ncnc(N/N=C/c4cn(-c5ccccc5)nc4-c4ccc(Cl)cc4)c23)C1
inactive: [3] 74.1% | [4] 34.3% | [5] 18.2% | [6] 55.2% | [7] 30.7% | [10] 45% | [20] 36.3% | [11] 19.8% | [12] 24.9% | [13] 15.4% | [14] 49.9% | [15] 21.7% | [16] 23.8% | [17] 94.1% | [18] 11.4% | [19] 18.2%
active: [1] 7.13% | [2] 5.95% | [8] 9.22%
